Source: ChEMBL document CHEMBL3988442, “University of Dundee, Small-Polar-MMV Screening Library” (2021)
For part of these data: Results with a measured potency or affinity are listed apart.

Legend:
Design in all cases: scale not given: direction of the effect not stated beside the values
[1] = target: Protein translocase subunit SecA (Escherichia coli (strain K12)) (UniProt P10408); assay: Assay to Identify E. coli SecA ATPase Inhibitors; format: functional; settings: 30 µM
[2] = target: T1, Ubiquitin-activating enzyme e1, putative (Leishmania donovani (strain BPK282A1)) (UniProt E9BSI1); assay: Leishmania donovani Ubiquitin Activating Enzyme (LdE1); format: functional; settings: 30 µM
T1 sequence (whole entry): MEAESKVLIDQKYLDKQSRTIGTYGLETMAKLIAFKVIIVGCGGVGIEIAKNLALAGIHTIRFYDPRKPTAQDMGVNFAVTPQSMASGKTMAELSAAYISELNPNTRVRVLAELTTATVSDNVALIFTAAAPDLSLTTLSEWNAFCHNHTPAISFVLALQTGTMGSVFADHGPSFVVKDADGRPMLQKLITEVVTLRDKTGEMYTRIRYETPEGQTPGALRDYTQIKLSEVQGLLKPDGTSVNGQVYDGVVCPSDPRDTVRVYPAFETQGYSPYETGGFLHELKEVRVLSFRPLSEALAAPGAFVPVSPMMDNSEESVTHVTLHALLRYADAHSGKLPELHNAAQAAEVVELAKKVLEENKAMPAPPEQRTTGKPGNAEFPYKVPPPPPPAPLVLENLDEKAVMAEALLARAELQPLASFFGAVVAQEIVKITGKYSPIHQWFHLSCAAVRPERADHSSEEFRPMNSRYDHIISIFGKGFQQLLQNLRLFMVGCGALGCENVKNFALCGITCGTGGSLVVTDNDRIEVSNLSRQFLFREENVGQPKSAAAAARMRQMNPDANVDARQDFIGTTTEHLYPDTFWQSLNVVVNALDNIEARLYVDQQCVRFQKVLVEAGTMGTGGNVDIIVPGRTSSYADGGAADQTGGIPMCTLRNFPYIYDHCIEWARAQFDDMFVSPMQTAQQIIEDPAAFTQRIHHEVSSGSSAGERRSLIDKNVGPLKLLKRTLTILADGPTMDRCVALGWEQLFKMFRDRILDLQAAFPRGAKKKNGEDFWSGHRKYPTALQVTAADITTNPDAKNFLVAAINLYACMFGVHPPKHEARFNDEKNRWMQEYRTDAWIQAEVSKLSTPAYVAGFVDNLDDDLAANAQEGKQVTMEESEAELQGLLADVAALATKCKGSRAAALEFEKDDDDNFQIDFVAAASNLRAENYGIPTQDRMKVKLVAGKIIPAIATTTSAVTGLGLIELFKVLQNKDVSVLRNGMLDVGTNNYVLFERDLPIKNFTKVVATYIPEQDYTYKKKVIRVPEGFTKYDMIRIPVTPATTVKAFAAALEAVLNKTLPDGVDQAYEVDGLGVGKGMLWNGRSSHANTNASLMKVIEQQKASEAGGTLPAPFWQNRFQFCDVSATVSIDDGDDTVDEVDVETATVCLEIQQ

[3] = target: AMP-activated protein kinase, AMPK (Homo sapiens) (UniProt P54646+O43741+P54619+Q9UGJ0+Q9Y478+Q13131+Q9UGI9); assay: AMP-dependent Kinase enzyme assay. An in vitro enzyme assay that detects ADP turnover that is directly proportional to AMPK activity. This uses naive AMPK that is activated during the assay with MK-8722; format: functional; settings: 30 µM
[4] = target: Sialic acid-binding Ig-like lectin 9 (Homo sapiens) (UniProt Q9Y336); assay: Hs-Siglec9 ALPHAscreen SOP 20170721; settings: 10 µM
Trypanosoma cruzi = assay: Trypanosoma cruzi phosphomannomutase and mannose-1-phosphate guanylyltransferase assay; format: functional; settings: 10 µM
[5] = target: T2, Arginase-2, mitochondrial (Homo sapiens) (UniProt P78540); assay: in vitro enzyme assay to detect the production of urea directly proportional to the activity of Arginase II; format: functional; settings: 33.3 µM; further: in the data most compounds retested in dose-response had high values
T2 sequence (whole entry): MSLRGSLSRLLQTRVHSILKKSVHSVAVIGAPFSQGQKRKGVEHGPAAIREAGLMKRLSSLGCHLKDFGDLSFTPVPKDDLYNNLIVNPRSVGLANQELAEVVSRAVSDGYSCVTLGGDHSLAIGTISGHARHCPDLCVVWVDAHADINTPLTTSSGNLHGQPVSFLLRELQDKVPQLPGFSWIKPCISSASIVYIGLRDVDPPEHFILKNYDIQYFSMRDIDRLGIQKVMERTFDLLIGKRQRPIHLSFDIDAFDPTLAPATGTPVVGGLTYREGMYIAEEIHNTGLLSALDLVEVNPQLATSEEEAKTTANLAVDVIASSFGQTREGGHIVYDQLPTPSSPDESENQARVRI

[6] = target: T3, Proteasome subunit beta (Trypanosoma cruzi) (UniProt O96673); assay: Trypanosoma cruzi proteasome chymotrypsin-like activity (TcProtChymo) assay.; further: in the data most compounds retested in dose-response had high values; format: functional; settings: 9.37 µM
T3 sequence (whole entry): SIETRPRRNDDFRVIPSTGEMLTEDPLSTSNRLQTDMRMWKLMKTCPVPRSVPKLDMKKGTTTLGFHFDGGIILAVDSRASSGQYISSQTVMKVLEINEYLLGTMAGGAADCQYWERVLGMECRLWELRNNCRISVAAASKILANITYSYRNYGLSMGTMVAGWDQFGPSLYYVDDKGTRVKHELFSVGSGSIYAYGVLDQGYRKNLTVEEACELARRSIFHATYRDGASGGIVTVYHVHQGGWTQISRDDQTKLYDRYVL

Homo sapiens = species on record: Homo sapiens; assay: To identify inhibition of the IFN signalling (Jak-Stat) pathway via expression of an eGFP reporter gene under the control of an IFN-stimulated response element (ISRE) containing MxA promoter.; format: functional; settings: 30 µM
[7] = target: T4, Tyrosyl-tRNA synthetase, putative (Trypanosoma cruzi (strain CL Brener)) (UniProt Q4DSP6); assay: Trypanosoma cruzi tyrosyl tRNA synthetase (TcYRS) _High Tyrosine SOP; format: functional; settings: 30 µM; further: in the data most compounds retested in dose-response had high values
T4 sequence (whole entry): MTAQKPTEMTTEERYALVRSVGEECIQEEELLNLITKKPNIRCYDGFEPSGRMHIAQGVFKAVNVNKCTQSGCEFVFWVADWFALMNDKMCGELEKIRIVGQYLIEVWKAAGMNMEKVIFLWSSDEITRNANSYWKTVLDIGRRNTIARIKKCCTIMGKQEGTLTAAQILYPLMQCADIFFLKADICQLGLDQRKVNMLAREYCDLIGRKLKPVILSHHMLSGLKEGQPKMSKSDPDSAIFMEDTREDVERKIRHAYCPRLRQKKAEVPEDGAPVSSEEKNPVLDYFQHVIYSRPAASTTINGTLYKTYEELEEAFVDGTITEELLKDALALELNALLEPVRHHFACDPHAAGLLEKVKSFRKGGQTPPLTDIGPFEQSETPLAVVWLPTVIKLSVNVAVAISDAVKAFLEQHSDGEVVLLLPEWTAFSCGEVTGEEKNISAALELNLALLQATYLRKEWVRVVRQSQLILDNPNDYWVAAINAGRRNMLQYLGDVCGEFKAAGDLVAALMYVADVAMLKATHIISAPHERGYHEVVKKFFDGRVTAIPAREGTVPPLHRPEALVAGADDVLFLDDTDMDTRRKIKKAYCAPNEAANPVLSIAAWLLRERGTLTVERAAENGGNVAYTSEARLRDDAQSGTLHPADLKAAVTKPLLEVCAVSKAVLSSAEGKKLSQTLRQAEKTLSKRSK

[8] = target: T4, Tyrosyl-tRNA synthetase, putative (Trypanosoma cruzi (strain CL Brener)); assay: Trypanosoma cruzi tyrosyl tRNA synthetase (TcYRS) SOP; format: functional; settings: 30 µM
[9] = target: Chromo domain-containing protein 1 (Saccharomyces cerevisiae (strain ATCC 204508 / S288c) (Baker's yeast)) (UniProt P32657); assay: ScCHD-1 Enzyme Inhibition Assay; format: functional; settings: 30 µM; further: in the data most compounds retested in dose-response had high values
Sequence of Chromo domain-containing protein 1 (Saccharomyces cerevisiae (strain ATCC 204508 / S288c) (Baker's yeast)) (P32657 whole entry, the tested form may be a part): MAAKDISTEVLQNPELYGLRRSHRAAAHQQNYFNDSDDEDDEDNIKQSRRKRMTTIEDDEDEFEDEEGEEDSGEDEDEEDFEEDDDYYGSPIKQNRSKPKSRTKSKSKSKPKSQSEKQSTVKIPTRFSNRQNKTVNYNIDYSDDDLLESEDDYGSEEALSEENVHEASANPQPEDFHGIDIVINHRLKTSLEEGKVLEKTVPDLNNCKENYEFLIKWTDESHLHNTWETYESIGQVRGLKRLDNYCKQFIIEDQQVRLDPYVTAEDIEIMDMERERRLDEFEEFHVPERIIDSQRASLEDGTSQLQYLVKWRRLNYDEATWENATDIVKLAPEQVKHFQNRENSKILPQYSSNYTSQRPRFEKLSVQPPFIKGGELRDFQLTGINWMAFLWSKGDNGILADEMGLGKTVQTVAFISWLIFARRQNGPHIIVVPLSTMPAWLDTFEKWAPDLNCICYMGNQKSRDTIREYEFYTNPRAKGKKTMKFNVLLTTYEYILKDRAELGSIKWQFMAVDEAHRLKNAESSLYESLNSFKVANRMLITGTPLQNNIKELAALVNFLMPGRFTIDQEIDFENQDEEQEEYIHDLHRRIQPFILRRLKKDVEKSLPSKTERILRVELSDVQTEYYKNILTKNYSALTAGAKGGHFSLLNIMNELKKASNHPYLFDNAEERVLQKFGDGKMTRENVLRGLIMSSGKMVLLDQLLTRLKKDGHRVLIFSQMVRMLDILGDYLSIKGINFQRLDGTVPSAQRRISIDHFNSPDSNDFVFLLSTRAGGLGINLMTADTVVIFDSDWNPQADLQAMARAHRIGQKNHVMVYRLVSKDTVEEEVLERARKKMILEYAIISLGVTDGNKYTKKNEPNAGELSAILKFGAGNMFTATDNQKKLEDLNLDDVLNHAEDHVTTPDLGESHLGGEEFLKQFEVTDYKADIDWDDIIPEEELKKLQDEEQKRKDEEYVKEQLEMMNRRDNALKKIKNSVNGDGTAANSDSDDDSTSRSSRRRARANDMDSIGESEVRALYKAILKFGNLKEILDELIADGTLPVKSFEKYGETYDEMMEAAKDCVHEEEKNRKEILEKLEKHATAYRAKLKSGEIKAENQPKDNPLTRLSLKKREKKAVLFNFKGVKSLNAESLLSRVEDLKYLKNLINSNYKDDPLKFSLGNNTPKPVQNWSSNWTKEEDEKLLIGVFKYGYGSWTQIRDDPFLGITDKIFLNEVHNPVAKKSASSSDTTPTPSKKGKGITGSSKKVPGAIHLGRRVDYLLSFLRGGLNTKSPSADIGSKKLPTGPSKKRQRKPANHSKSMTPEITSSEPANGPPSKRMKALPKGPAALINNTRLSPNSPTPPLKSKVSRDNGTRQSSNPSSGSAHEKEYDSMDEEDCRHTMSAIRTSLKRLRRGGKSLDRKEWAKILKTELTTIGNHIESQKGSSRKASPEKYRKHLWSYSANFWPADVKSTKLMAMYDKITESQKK

Sequence of Sialic acid-binding Ig-like lectin 9 (Homo sapiens) (Q9Y336 whole entry): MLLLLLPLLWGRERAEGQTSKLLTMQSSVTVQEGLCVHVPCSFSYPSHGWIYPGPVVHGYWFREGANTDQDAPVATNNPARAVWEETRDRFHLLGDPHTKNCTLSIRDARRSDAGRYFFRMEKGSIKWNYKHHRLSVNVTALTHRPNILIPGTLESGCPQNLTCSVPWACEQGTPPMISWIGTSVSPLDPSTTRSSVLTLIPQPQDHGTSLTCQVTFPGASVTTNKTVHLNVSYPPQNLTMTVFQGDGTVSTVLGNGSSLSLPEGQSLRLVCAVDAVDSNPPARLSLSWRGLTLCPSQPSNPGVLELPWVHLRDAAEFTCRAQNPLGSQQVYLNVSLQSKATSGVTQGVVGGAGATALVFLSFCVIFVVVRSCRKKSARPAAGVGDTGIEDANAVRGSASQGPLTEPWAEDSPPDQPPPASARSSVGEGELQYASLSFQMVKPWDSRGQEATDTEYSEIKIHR
Sequence of Protein translocase subunit SecA (Escherichia coli (strain K12)) (P10408 whole entry): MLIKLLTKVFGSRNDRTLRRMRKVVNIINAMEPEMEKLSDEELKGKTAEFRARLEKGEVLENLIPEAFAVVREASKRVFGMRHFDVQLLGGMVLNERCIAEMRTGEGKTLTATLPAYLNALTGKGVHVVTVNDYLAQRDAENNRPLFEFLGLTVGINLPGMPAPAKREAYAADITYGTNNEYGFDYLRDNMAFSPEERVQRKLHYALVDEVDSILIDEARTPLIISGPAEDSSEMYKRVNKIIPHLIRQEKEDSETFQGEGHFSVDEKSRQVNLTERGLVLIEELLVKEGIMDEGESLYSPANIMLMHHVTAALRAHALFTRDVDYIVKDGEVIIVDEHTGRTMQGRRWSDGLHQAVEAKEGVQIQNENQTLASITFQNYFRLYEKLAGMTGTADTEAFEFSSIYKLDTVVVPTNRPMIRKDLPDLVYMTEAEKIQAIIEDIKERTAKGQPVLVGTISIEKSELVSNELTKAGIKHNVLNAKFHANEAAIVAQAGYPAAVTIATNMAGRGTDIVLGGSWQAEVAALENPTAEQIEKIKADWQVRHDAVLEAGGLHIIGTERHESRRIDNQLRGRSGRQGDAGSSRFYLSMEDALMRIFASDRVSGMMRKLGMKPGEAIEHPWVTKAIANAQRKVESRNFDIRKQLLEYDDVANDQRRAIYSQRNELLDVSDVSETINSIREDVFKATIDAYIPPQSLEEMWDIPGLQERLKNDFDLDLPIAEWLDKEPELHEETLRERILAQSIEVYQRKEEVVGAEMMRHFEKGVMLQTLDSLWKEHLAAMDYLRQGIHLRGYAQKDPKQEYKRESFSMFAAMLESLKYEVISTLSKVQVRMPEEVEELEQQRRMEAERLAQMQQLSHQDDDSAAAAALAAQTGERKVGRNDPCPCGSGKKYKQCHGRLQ

Structure (SMILES) | Percent Effect [1] | Percent Effect [2] | Percent Effect [3] | Percent Effect [4] | Percent Effect (Trypanosoma cruzi) | Percent Effect [5] | Percent Effect [6] | Percent Effect (Homo sapiens) | Percent Effect [7] | Percent Effect [8] | Percent Effect [9]
Cc1cc(C)n(-c2cncc(NCCNC(=O)C(C)C)n2)n1 | -6.42% | 8.11% | -5.29% | -1.97% | -3.03% | 0.248% | 10.4% | -9.83% | 4.3% | 6.17% | -5.51%
CC(C)c1nc(C(=O)N2CCCC(n3cncn3)C2)c[nH]1 (stereo unspecified) | -4.19% | 11.4% | 3.03% | 3.06% | -0.308% | 0.215% | 12.9% | 20.5% | 4.17% | 15.2% | -17%
Cn1cnc2c1C(COCC1CC1)CN(C(=O)Cc1ccsc1)C2 (stereo unspecified) | -4.47% | 10.4% | -8.29% | 8.48% | 6.02% | -8.39% | 7.14% | 9.25% | 2.12% | 6.41% | 84.8%
CCc1noc(CNc2cc(F)ccc2OCC2CCCO2)n1 (stereo unspecified) | -0.224% | -2.7% | -4.16% | 1.82% | -4.83% | -0.476% | 11.9% | 2.67% | -0.529% | 0% | -1.43%
Cn1nc(C#N)c2c1CN(C(=O)c1cccnc1)CCC2 | -4.61% | 2.6% | -0.491% | -7% | -2.66% | -1.94% | 3.13% | 6.32% | -2.12% | -6.41% | -0.821%
Cc1nccc(N2CCC(=O)N(Cc3ccc(F)cc3)C(C(C)C)C2)n1 (stereo unspecified) | -2.94% | 1.39% | 1.69% | -1.4% | -1.07% | -0.883% | 4.56% | -6.54% | 0% | 2.56% | 1.68%
CC(C)(C#N)C(=O)N1CCCC(c2cc(C(F)(F)F)[nH]n2)C1 (stereo unspecified) | -6.75% | 16.2% | -6.25% | 19.3% | 3.44% | -2.03% | 4.85% | 14.8% | 2.97% | 11% | -8.63%
O=C(c1ccnnc1)N1CCN2C[C@H](Oc3cccc(F)c3)C[C@H]2C1 | -1.92% | 8% | -1.06% | 6.61% | -2.7% | -20.2% | 1.37% | -0.178% | -2.08% | 10% | -6.63%
Cc1cc(C)n(CC2CCCN2CCCS(=O)(=O)N(C)C)n1 (stereo unspecified) | -1.98% | 16.2% | -6.22% | 14% | 5.99% | 11.9% | 13.6% | 8.21% | 4.76% | 19.5% | -4.54%
Cc1cc(N2CCC3(CCC(=O)N(CC4CC4)C3)CC2)nc(N)n1 | -4.29% | 5.41% | -2.2% | 5.16% | -0.88% | -1.74% | 8.15% | 7.43% | 9.68% | 8.64% | -3.15%
Cc1ncnc2c1CCN(Cc1ccc3c(c1)OCO3)CC2 | -2.54% | 13.7% | -1.53% | 8.83% | 3.97% | 1.2% | 6.08% | -10.2% | 3.12% | 11.1% | -2.7%
Cc1sc(NC(=O)CN(C)S(C)(=O)=O)c(C#N)c1C | -2.06% | 7.79% | 7.85% | -2.17% | -6.8% | -29% | 13.4% | 2.12% | 5.29% | 8.97% | -6.9%
Cc1nc(CN2CCCC(NCc3ccsc3)C2)no1 (stereo unspecified) | 1.07% | 18.2% | -3.38% | -6.19% | -7.3% | 4.63% | 16.1% | 20.4% | 4.85% | 12.2% | -8.54%
Cn1nc(CNC(=O)c2ccc(Cl)cc2)c2c1CCOC2 | -1.53% | 2.6% | 6.72% | 8.57% | 0.0986% | -3.23% | 1.22% | 5.87% | 4.23% | 6.41% | -3.86%
CC(C)c1ncc(CN2CCCC(CO)C2)cn1 (stereo unspecified) | -1.56% | 1.35% | 11.1% | 9.9% | -6.32% | 1.16% | 3.59% | -1.15% | 1.07% | 1.3% | -0.548%
CCC1=N[C@@]2(CC[C@@H]3CN(S(=O)(=O)CC)C[C@@H]32)C(=O)N1CC(C)C | -2.87% | 2.6% | -1.61% | 11.1% | -0.493% | -1.94% | 0.348% | 18.4% | 2.12% | 8.97% | -4.63%
COc1ccc(COCC(O)CNC(=O)c2cnc(C)cn2)cc1 (stereo unspecified) | -3.92% | -8.86% | 0.227% | 0.611% | 0.308% | -1.94% | 10.1% | 7.75% | 4.17% | 10.1% | -25.8%
CC(C)CN1C(=O)C2(CCN(Cc3nccs3)C2)c2ccccc21 (stereo unspecified) | -1.96% | 5.41% | -2.39% | 1.8% | -5.08% | 5% | 16.1% | 37.2% | 3.96% | 3.66% | -5.7%
Cc1cc2c(=O)n3c(nc2s1)CCN(Cc1cnn(C)c1C)CC3 | -4.39% | 9.46% | 12.6% | -0.402% | -4.74% | 2.09% | 8.58% | 7.67% | 5.38% | 9.09% | -8.69%
Cc1nc(CN2CCN(C(=O)COCc3ccccc3)CC2)no1 | -3.03% | 5.41% | -6.7% | 10.7% | 5.96% | 0.744% | 9.19% | -1.99% | -2.15% | 3.7% | -7.9%
CCc1nc(C)c(C(=O)NCCNc2cnccn2)s1 | -1.34% | 21.1% | -0.0117% | -1.62% | 1.77% | -1.44% | 15.8% | 4.13% | 9.36% | 25.9% | -8.55%
